Experimental data reported in PubChem BioAssay AID540276 (National Center for Advancing Translational Sciences (NCATS), 2011).
Out of some 300,000 compounds screened, about 5,400 (1.8%) were called active. Where a call stands in place of a potency, no number is given. About 28% were inconclusive and are not listed. Calls come from the whole dose curve; tested in HEK293 cells. For the sample, actives were picked, then their nearest neighbours and some compounds at random.

Experiment: qHTS for inhibitors of binding or entry into cells for Marburg Virus
Conditions: Marburg virus pseudotyped entry inhibition, cell reporter; series mostly up to 37.8 µM
Potency is the fitted concentration of half-maximal effect.

**Q.** For Cn1ncc2c(Nc3cccc4ccccc34)ncnc21, which Potency is on record?
**A.** inactive

**Q.** Which Potency does the source give for CC(=O)Nc1ccc(S(=O)(=O)NNC(=O)CCc2ccccc2)cc1 here?
**A.** inactive

**Q.** With O=C(CN1CCN(C(=O)C2CCCO2)CC1)Nc1c(Cl)cccc1Cl (stereo not drawn) as the compound, how does the Potency read?
**A.** inactive

**Q.** For Cc1ccc(S(=O)(=O)N(C)C2(C)CCS(=O)(=O)C2)cc1 (stereo not drawn), which Potency is on record?
**A.** inactive

**Q.** For Nn1c(SCC(=O)Nc2ccc3c(c2)CCC3)nnc1C1CC1, which Potency is on record?
**A.** inactive

**Q.** With Cc1cccc2nc(CSc3nc4[nH]ncc4c(=O)n3-c3cccc(Cl)c3)cc(=O)n12 as the compound, how does the Potency read?
**A.** 7.31 µM (active)

**Q.** Which Potency does the source give for CCOc1ccccc1NC(=O)CCc1ccc(C)o1 here?
**A.** inactive

**Q.** With CC(C)CC1C(=O)N(Cc2cn(Cc3ccco3)nn2)CCS(=O)(=O)N1Cc1ccc(-c2ccc(Cl)c(Cl)c2)cc1 (stereo not drawn) as the compound, how does the Potency read?
**A.** 25 µM (active)

**Q.** Which Potency does the source give for COc1ccc(-n2ncc3c2CC(C)(C)CC3NC(=O)CCc2c(C)nn(C)c2C)cc1 (stereo not drawn) here?
**A.** inactive

**Q.** For COc1ccc(-c2csc3ncnc(N4CCN(S(=O)(=O)c5ccccc5C#N)CC4)c23)cc1, which Potency is on record?
**A.** inactive

**Q.** With COC(=O)Nc1ccc(S(=O)(=O)Nc2cc(OC)nc(OC)n2)cc1 as the compound, how does the Potency read?
**A.** inactive

**Q.** Which Potency does the source give for Cc1cc(S(=O)(=O)Nc2ccc(C(=O)NCC(c3ccco3)N3CCCC3)cc2)ccc1F (stereo not drawn) here?
**A.** inactive

**Q.** For CCCC(=O)Nc1ccc(C(=O)N/N=C/c2ccc[nH]2)cc1, which Potency is on record?
**A.** 7.08 µM (active)

**Q.** Which Potency does the source give for Cc1ccc2[nH]cc(CCCN3C(=O)c4ccccc4C3=O)c2c1 here?
**A.** 16.4 µM (active)

**Q.** For COc1ccc(NS(=O)(=O)c2ccc(Oc3c(C#N)cccc3C#N)cc2)cc1, which Potency is on record?
**A.** 2.82 µM (active)

**Q.** Which Potency does the source give for O=C(NNc1nc(N2CCCC2)nc(N2CCCC2)n1)c1ccccc1 here?
**A.** inactive

**Q.** For COc1ccc(CCNC(=O)CSc2nc3[nH]ncc3c(=O)n2-c2cccc(C(F)(F)F)c2)cc1OC, which Potency is on record?
**A.** inactive

**Q.** With COc1ccccc1CN1CCNC(=O)C1CC(=O)N(C)CC1CCOCC1 (stereo not drawn) as the compound, how does the Potency read?
**A.** inactive

**Q.** Which Potency does the source give for CCOc1ccc(S(=O)(=O)N2CCN(C(=O)c3oc4ccccc4c3C)CC2)cc1 here?
**A.** inactive

**Q.** Which Potency does the source give for CC(=NNC(=O)c1ccc2nc[nH]c2c1)c1ccc(Br)cc1 here?
**A.** inactive

**Q.** With O=C(OC12CC3CC(CC(C3)C1)C2)c1ccc(NCc2cc(O)ccc2O)cc1 as the compound, how does the Potency read?
**A.** 4.47 µM (active)

**Q.** With O=C(O)C1C2C=CC(O2)C1C(=O)Nc1ccccn1 (stereo not drawn) as the compound, how does the Potency read?
**A.** inactive

**Q.** Which Potency does the source give for COc1ccc(-n2nc(C(=O)NCC(=O)N3CCN(c4ccccc4OC)CC3)c3ccccc3c2=O)c(OC)c1 here?
**A.** inactive

**Q.** With Cc1ccc(S(=O)(=O)C2(S(=O)(=O)c3ccc(C)cc3)CCCC2)cc1 as the compound, how does the Potency read?
**A.** 3.98 µM (active)

**Q.** With CC1CN(Cc2ccco2)C(=S)N(c2ccccc2)C1=O (stereo not drawn) as the compound, how does the Potency read?
**A.** inactive

**Q.** Which Potency does the source give for CSCCC(NC(=O)COc1ccccc1)C(=O)N(C)CC(=O)Nc1ccc(C)cc1 (stereo not drawn) here?
**A.** inactive

**Q.** Which Potency does the source give for CCOc1ccc2nc(N(CCN(C)C)C(=O)c3ccc4ccccc4c3)sc2c1 here?
**A.** inactive

**Q.** With COc1ccc2[nH]c3c(c2c1)CCN(C(=O)CCC1CCCC1)C3c1ccc(F)cc1 (stereo not drawn) as the compound, how does the Potency read?
**A.** 0.631 µM (active)

**Q.** With O=C1C2C3C=CC(C3)C2C(=O)N1c1ncc([N+](=O)[O-])s1 (stereo not drawn) as the compound, how does the Potency read?
**A.** inactive

**Q.** Which Potency does the source give for CCCC(CNC(=O)COC(=O)C1=NNC(=O)CC1)c1ccc(Cl)cc1Cl (stereo not drawn) here?
**A.** inactive

**Q.** With O=C(NCCc1cccc(F)c1)C1CCCN(c2nc3ccccc3s2)C1 (stereo not drawn) as the compound, how does the Potency read?
**A.** inactive

**Q.** Which Potency does the source give for Cc1cc(Nc2ccc(Cl)cc2)nc(N2CCOCC2)n1 here?
**A.** 7.94 µM (active)

**Q.** For Cc1noc(C)c1COC(=O)c1cc2ccccc2cc1O, which Potency is on record?
**A.** inactive

**Q.** Which Potency does the source give for COc1ccccc1C1C2=C(COC2=O)Nc2cc3c(cc21)OCO3 (stereo not drawn) here?
**A.** inactive

**Q.** With CCOC(=O)c1ccc(NC(=O)c2cccnc2)cc1 as the compound, how does the Potency read?
**A.** inactive

**Q.** Which Potency does the source give for COc1cccc(/C=N/Nc2ccc(S(=O)(=O)Nc3ccccc3C(=O)O)cc2[N+](=O)[O-])c1O here?
**A.** inactive

**Q.** Which Potency does the source give for Cc1ccc(NC(=O)C(C)OC(=O)C2CC3CCCC(C2)C3=O)cc1S(=O)(=O)N1CCOCC1 (stereo not drawn) here?
**A.** inactive

**Q.** With O=C(c1ccc(N2CCOCC2)c([N+](=O)[O-])c1)N1CCN(c2ccccc2F)CC1 as the compound, how does the Potency read?
**A.** inactive

**Q.** For Cc1ccc(N2CC(C(=O)Nc3ccc(N(C)C)cc3)CC2=O)cc1Cl (stereo not drawn), which Potency is on record?
**A.** inactive

**Q.** For O=C(COc1ccc(Br)cc1F)NCC1(N2CCCCC2)CCCCC1, which Potency is on record?
**A.** 10 µM (active)

**Q.** Which Potency does the source give for COCCn1c(C)cc(C2=NNC(=Nc3ccc(F)cc3)SC2)c1C here?
**A.** inactive

**Q.** With O=C(CCNS(=O)(=O)c1ccccc1)NCCCc1ccccc1 as the compound, how does the Potency read?
**A.** inactive

**Q.** Which Potency does the source give for COCCCNCCOCCOc1ccc(Cl)cc1Br here?
**A.** 11.6 µM (active)

**Q.** Which Potency does the source give for O=c1oc2ccccc2c(=O)c2ccccc12 here?
**A.** inactive

**Q.** For CN(Cc1ccccc1Cl)C(=O)C1CCC(=O)N(CCc2cccc(F)c2)C1 (stereo not drawn), which Potency is on record?
**A.** inactive

**Q.** For Cc1ccc(S(=O)(=O)NC2CCCCCC2)cc1, which Potency is on record?
**A.** inactive

**Q.** With COc1ccc2[nH]c(=O)c(CN(Cc3cccnc3)S(=O)(=O)c3ccccc3F)cc2c1 as the compound, how does the Potency read?
**A.** 2.82 µM (active)

**Q.** With CCC1CCCCN1C(=S)Nc1ccc(S(=O)(=O)Nc2ncccn2)cc1 (stereo not drawn) as the compound, how does the Potency read?
**A.** inactive

**Q.** Which Potency does the source give for CC(C)NC(=O)c1ccc(Cl)cc1Cl here?
**A.** inactive

**Q.** With CC(=O)N1CCc2ccc(N)cc21 as the compound, how does the Potency read?
**A.** inactive

**Q.** With COc1ccc2nc(Nc3nc4cc5c(cc4s3)OCCO5)sc2c1 as the compound, how does the Potency read?
**A.** inactive

**Q.** Which Potency does the source give for S=C(NCCc1ccccc1)Nc1ccccc1 here?
**A.** inactive

**Q.** With O=[N+]([O-])c1ccc2oc(-c3cccc(O)c3)nc2c1 as the compound, how does the Potency read?
**A.** inactive

**Q.** With CCCCn1c(N)c(N(CC(C)C)C(=O)c2ccc(Br)o2)c(=O)[nH]c1=O as the compound, how does the Potency read?
**A.** inactive

**Q.** Which Potency does the source give for CCN(CC(=O)Nc1cc(Cl)ccc1C)C(=O)CSCc1ccccc1 here?
**A.** inactive

**Q.** Which Potency does the source give for O=[N+]([O-])c1ccc(NS(=O)(=O)c2ccccc2)c(Cl)c1 here?
**A.** 11.2 µM (active)

**Q.** Which Potency does the source give for O=C(Nc1ccccc1)c1ccc(NC(=O)c2cccs2)cc1 here?
**A.** inactive

**Q.** With Cc1cccc(C)c1Nc1nnc(SCC(=O)Nc2sccc2C#N)s1 as the compound, how does the Potency read?
**A.** inactive

**Q.** For CCCN(CC1CC1)C(=O)COC(=O)c1ccc(C)cc1O, which Potency is on record?
**A.** inactive

**Q.** With O=C1CCc2cc(S(=O)(=O)Nc3ccc(C(F)(F)F)cc3)cc3c2N1CC3 as the compound, how does the Potency read?
**A.** inactive

**Q.** Which Potency does the source give for Cc1cccc(C=CC(=O)c2ccc(Cl)cc2)c1 here?
**A.** inactive

**Q.** Which Potency does the source give for O=C(NCc1ccc2c(c1)OCO2)c1ccc2c(c1)C(=O)N(CC1CCCO1)C2=O (stereo not drawn) here?
**A.** inactive

**Q.** With CCSc1nsc(NC(=O)Nc2cccc(C(C)=O)c2)n1 as the compound, how does the Potency read?
**A.** 10 µM (active)

**Q.** Which Potency does the source give for Cc1ccc(OCc2cc(C(=O)N(C)CCn3ccnc3C)no2)cc1C here?
**A.** inactive

**Q.** With O=C(Nc1ccc(Cl)cn1)[C@H]1CCCN1S(=O)(=O)c1ccccc1 as the compound, how does the Potency read?
**A.** inactive

**Q.** Which Potency does the source give for Cc1ccc(NC(=S)NCCc2ccc(Cl)cc2)c(C)c1 here?
**A.** inactive

**Q.** Which Potency does the source give for O=C1CC(c2ccccc2)C(c2ccccc2)=NN1 (stereo not drawn) here?
**A.** inactive

**Q.** For O=C(COC(=O)c1ccc(F)cc1)Nc1nc2ccc([N+](=O)[O-])cc2s1, which Potency is on record?
**A.** inactive
